Assay results published in PubChem BioAssay (Tox21).
“And” between values parts separate entries of the source, which are not always exact repeats. Equal values may be shown once. Records with an inconclusive call do not appear. Some structures have more than one record in an assay (separate samples or runs), and their calls can disagree. The source made the active and inactive calls. Unless noted, calls follow the shape of the dose curve; as a rule, active = well fitted curve in the direction sought with a large enough effect in the repeat runs; inconclusive = weak or mixed curves; inactive = no such curve, though single readings can be large; an effect the other way counts as inactive or inconclusive.

Tests used:
[1] = qHTS assay to identify small molecule antagonists of the progesterone receptor (PR) signaling pathway - cell viability counter screen (AID 1346798); also: series mostly up to about 92 µM; nearly all actives have a fitted effect of over 50% in size
In short: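 Viability was determined by ATP-based luminescence (CellTiter-Glo) in PR-UAS-bla HEK293T cells cultured in 2% charcoal-stripped serum and incubated 16 hr with compounds under R5020 stimulation.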

[2] = qHTS assay to identify small molecule agonists of the progesterone receptor (PR) signaling pathway - cell viability counter screen (AID 1346799; calls by dose curve; also: nearly all actives have a fitted effect of over 45% in size)
In short: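 Viability was scored by ATP luminescence (CellTiter-Glo, 30 min, room temperature) in the same wells used for the reporter readout, after 16 hr compound exposure of PR-UAS-bla HEK293T cells.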

[3] = qHTS assay to identify small molecule agonists of the TGF-beta/Smad signaling pathway - cell viability counter screen (AID 1346829); also: top concentration of the series differs between compounds; nearly all actives have a fitted effect of over 45% in size
In short: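 Here the cytotoxicity of library compounds is measured in SBE-bla HEK 293T cells treated for 5 hr, using CellTiter-Glo added to wells already read for the beta-lactamase reporter.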

[4] = qHTS assay to identify small molecule agonists of the TGF-beta/Smad signaling pathway (AID 1346859; active = well fitted activation curve with a large enough effect in the signal ratio in the repeat runs, not every such curve was filed as active; the % refers to the signal ratio; also: potency is read from the fitted curve at half-maximal effect; as to activation: series mostly up to about 77 µM)
In short: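 Dual-wavelength fluorescence (460/530 nm emission) quantified beta-lactamase expression under the Smad binding element in HEK 293T cells following 5 hr compound treatment at 37 C.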

[5] = Human pregnane X receptor (PXR) small molecule agonists, qHTS cell viability counter screen (AID 1346977); also: nearly all actives have a fitted effect of over 50% in size
In short: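 HepG2 cells stably carrying the PXR-Luc reporter are cultured with 5% charcoal-stripped FBS and treated with compounds for 24hr. CellTiter-Fluor is added at 23hr and fluorescence is read after 1hr.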

[6] = Caspase-3/7 induction in HepG2 cells by small molecules, qHTS assay (AID 1346978); also: nearly all actives have a fitted effect of over 15% in size
In short: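 Wild-type HepG2 cells, 2,000/well, settled 5 hr at 37 C and 5% CO2, then compound-treated for 17 hr; caspase-3/7 activity read by luminescent Caspase-Glo 3/7 after 30 min at room temperature.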

[7] = Caspase-3/7 induction in CHO-K1 cells by small molecules, qHTS cell viability counter screen (AID 1346979); also: nearly all actives have a fitted effect of over 35% in size; also: potency is read from the fitted curve at half-maximal effect
In short: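 Seeding: 1,500 CHO-K1 cells/well. Rest: 5hr, 37C. Treatment: compounds in DMSO, 16hr. Read: CellTiter-Fluor, 1hr, fluorescence.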

[8] = Caspase-3/7 induction in CHO-K1 cells by small molecules, qHTS assay (AID 1346980); also: nearly all actives have a fitted effect of over 15% in size
In short: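 Wild-type CHO-K1 cells exposed to compounds for 17hr at 37 C, 5% CO2. Caspase-3/7 activity then measured by Caspase-Glo 3/7 luminescence after 30min at room temperature.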

[9] = Caspase-3/7 induction in HepG2 cells by small molecules, qHTS cell viability counter screen (AID 1346981); also: series mostly up to about 92 µM; nearly all actives have a fitted effect of over 30% in size
In short: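 Viability determined by CellTiter-Fluor fluorescence in HepG2 wells also used for the luminescent Caspase-Glo 3/7 read. Compounds were present for 16 hr at 37 C, 5% CO2 before reagent addition.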

[10] = target: Acetylcholinesterase (Homo sapiens) (UniProt P22303); assay: Acetylcholinesterase (AChE) small molecule antagonists: colormetric cell-based qHTS assay (AID 1347395; calls by dose curve; also: nearly all actives have a fitted effect of over 30% in size; also: potency is read from the fitted curve at half-maximal effect)
Chain of Acetylcholinesterase (Homo sapiens) (P22303 whole entry, looked up): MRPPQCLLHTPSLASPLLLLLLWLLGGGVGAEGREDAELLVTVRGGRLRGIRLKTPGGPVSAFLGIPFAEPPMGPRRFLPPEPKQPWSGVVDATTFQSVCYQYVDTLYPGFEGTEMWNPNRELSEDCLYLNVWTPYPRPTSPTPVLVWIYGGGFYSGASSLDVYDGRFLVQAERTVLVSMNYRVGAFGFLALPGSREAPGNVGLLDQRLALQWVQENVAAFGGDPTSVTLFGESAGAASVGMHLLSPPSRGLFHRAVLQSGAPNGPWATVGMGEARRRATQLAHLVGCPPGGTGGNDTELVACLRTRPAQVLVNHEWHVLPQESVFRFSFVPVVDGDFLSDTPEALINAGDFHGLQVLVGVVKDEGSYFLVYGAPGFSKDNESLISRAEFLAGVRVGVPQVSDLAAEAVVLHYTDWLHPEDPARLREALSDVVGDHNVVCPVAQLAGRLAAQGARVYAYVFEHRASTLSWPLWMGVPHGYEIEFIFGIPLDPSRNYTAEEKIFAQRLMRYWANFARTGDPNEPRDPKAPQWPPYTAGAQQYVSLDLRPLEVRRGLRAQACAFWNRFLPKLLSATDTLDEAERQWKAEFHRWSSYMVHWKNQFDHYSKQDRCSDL
In short: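 Quantitative HTS in attached SH-SY5Y cells: 30 min compound exposure, then 90 min with acetylthiocholine and DTNB at 37 C; colour from thiocholine reports AChE activity.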

[11] = target: Acetylcholinesterase (Homo sapiens) (UniProt P22303); assay: Acetylcholinesterase (AChE) small molecule antagonists: enzyme-based qHTS assay (AID 1347397; calls by dose curve; also: nearly all actives have a fitted effect of over 55% in size; also: potency is read from the fitted curve at half-maximal effect); conditions: Potency: AChE enzyme activity inhibition
In short: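 Enzyme inhibition was scored from DTNB-detected thiocholine formed by recombinant human AChE acting on acetylthiocholine. The 30 min compound preincubation and 10 min substrate reaction were both run at room temperature, with DMSO as vehicle control.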

[12] = target: Acetylcholinesterase (Homo sapiens) (UniProt P22303); assay: Acetylcholinesterase (AChE) small molecule antagonists: fluorescence cell-based qHTS assay (AID 1347398; calls by dose curve; also: nearly all actives have a fitted effect of over 50% in size; also: potency is read from the fitted curve at half-maximal effect); conditions: Potency: AChE activity
In short: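 Endogenous acetylcholinesterase of SH-SY5Y neuroblastoma cells is measured in situ. After overnight attachment and 30 min compound exposure, cells receive acetylthiocholine and Thiolite Green; fluorescence is read after 40 min at room temperature.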

[13] = target: Acetylcholinesterase (Homo sapiens) (UniProt P22303); assay: Acetylcholinesterase (AChE) small molecule antagonists: enzyme-based qHTS assay with human liver microsomes (AID 1347399; calls by dose curve; also: nearly all actives have a fitted effect of over 60% in size; also: potency is read from the fitted curve at half-maximal effect); conditions: Potency: qHTS inhibition
In short: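 Recombinant human AChE (50 mU/mL in the enzyme mix) and human liver microsomes (0.25 mg/mL final) were preincubated with compound and NADPH (0.25 mg/mL final) for 30 min at 37 C. Acetylthiocholine/DTNB was then added; thiocholine was read colorimetrically after 10 min at room temperature.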

[14] = target: Cytochrome P450 2D6 (Homo sapiens) (UniProt P10635); assay: Cytochrome P450 Family 2 Subfamily D Member 6 (CYP2D6) small molecule antagonists: luciferase reporter qHTS assay (AID 1671196); also: nearly all actives have a fitted effect of over 50% in size; also: potency is read from the fitted curve at half-maximal effect
Chain of Cytochrome P450 2D6 (Homo sapiens) (P10635 whole entry, looked up): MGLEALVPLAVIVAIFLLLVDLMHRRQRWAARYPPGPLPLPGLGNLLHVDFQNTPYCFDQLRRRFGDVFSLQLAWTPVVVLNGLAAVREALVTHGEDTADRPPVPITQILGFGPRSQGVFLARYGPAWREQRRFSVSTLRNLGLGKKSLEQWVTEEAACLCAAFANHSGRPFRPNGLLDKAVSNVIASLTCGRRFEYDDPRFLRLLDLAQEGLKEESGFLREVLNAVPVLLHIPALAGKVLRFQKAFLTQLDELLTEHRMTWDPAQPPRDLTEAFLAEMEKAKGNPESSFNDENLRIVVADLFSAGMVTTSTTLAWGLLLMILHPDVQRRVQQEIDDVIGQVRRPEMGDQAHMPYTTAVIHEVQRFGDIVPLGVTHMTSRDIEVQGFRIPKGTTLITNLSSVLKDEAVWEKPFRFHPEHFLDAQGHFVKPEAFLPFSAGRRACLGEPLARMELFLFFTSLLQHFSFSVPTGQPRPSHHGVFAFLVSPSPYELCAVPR
In short: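 Each well received CYP2D6 with its proluciferin substrate and chemical, sat 10 min, then got NADPH regeneration solution for 1 h at room temperature. Luminescence in RLU served as the activity measure.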

[15] = target: Nuclear receptor subfamily 1 group I member 2 (Homo sapiens) (UniProt O75469); assay: Human pregnane X receptor (PXR) small molecule agonists, qHTS assay (AID 1346982); also: nearly all actives have a fitted effect of over 35% in size; also: potency is read from the fitted curve at half-maximal effect
Chain of Nuclear receptor subfamily 1 group I member 2 (Homo sapiens) (O75469 whole entry, looked up): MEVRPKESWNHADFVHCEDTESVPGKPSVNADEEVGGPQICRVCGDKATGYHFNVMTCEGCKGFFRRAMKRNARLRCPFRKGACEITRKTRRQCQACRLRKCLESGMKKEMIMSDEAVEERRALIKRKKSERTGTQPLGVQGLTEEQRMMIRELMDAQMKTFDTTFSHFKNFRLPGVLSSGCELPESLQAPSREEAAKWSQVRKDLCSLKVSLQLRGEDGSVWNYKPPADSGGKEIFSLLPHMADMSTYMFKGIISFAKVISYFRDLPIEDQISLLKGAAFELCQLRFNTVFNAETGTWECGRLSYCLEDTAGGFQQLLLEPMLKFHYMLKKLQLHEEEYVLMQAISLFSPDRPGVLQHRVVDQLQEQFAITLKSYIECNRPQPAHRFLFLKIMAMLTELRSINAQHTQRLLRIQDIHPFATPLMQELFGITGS
In short: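 Compound-induced hPXR transactivation of a CYP3A4 luciferase reporter was scored in HepG2 PXR-Luc cells over 24 hr at 37 C, 5% CO2, by luminescence.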

[16] = target: Thyrotropin-releasing hormone receptor (Homo sapiens) (UniProt P34981); assay: qHTS assay to identify small molecule antagonists of the thyrotropin-releasing hormone receptor (TRHR) signaling pathway (AID 1346877; active = well fitted inhibition curve with a large enough effect in the repeat runs, not every such curve was filed as active; also: series mostly up to about 51 µM)
Chain of Thyrotropin-releasing hormone receptor (Homo sapiens) (P34981 whole entry, looked up): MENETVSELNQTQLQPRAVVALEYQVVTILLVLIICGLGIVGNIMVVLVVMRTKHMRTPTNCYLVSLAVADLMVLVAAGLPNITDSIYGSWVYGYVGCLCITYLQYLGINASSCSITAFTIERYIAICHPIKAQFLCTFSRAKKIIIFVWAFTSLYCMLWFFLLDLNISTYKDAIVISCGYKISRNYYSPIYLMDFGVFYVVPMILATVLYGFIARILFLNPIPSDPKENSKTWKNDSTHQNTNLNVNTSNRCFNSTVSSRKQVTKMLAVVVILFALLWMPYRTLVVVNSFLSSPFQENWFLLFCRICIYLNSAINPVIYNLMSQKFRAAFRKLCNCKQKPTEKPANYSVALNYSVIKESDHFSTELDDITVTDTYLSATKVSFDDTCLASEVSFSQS
In short: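 Following an 18 h incubation at 37 °C and a 2 h calcium dye load, TRHR-HEK293 cells were exposed to compound (5 min, room temperature) and challenged with TRH, 1 nM final.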

[17] = target: Thyrotropin-releasing hormone receptor (Homo sapiens) (UniProt P34981); assay: qHTS assay to identify small molecule agonists of the thyrotropin-releasing hormone receptor (TRHR) signaling pathway (AID 1346891; calls by dose curve;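 also: HEK293 cells expressing TRHR with calcium dye readout; series mostly up to about 58 µM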)
In short: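 Kinetic fluorescence (3 min, 1 s intervals) reported intracellular calcium after compound transfer onto TRHR-Hek293 cells pre-loaded with dye for 2 h at 37 °C.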

[18] = qHTS assay to identify small molecule antagonists of the TGF-beta/Smad signaling pathway - cell viability counter screen (AID 1346824); also: nearly all actives have a fitted effect of over 50% in size
In short: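 SBE-bla HEK 293T cells, incubated overnight, then compound plus 0.25 ng/mL TGF-beta1 (stock added) for 5 hr at 37 C. Viability was read in the same wells by CellTiter-Glo luminescence after 30 min at room temperature.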

Measured: Potency

O=C1CCCN1
55.5 µM (active) and inactive: [4]
inactive: [1] | [2] | [3] | [5] | [6] | [7] | [8] | [9] | [10] | [11] | [12] | [13] | [14]

C1CC2OC2CC1C1CO1 (centres undefined)
inactive: [1] | [2] | [3] | [4] | [5] | [6] | [7] | [8] | [15] | [10] | [12] | [13] | [14]

Cn1cc(-c2ccccc2)c(=O)c(-c2cccc(C(F)(F)F)c2)c1
inactive: [1] | [2] | [3] | [4] | [16] | [17] | [5] | [6] | [8] | [10] | [11] | [12] | [13]

Nc1c(Cl)c(Cl)nc(C(=O)O)c1Cl
inactive: [1] | [2] | [3] | [16] | [17] | [5] | [6] | [7] | [8] | [10] | [12] | [13] | [14]

CCNc1nc(NC(C)C)nc(SC)n1
inactive: [2] | [18] | [3] | [4] | [16] | [17] | [5] | [6] | [7] | [8] | [9] | [10] | [11] | [12] | [13] | [14]

O=S(=O)(c1ccc(Cl)cc1)c1cc(Cl)c(Cl)cc1Cl
active: [7] 54.4 µM and 68.6 µM | [15] 30.6 µM
inactive: [1] | [18] | [3] | [4] | [16] | [17] | [5] | [6] | [8] | [9] | [10] | [11] | [12] | [13] | [14]

CNC(=O)Oc1ccccc1OC(C)C
inactive: [1] | [2] | [3] | [4] | [16] | [17] | [5] | [6] | [7] | [8] | [15] | [14]
active: [10] 2 µM and 2.24 µM | [11] 3.18 µM and 3.17 µM | [12] 798 nM and 1.59 µM | [13] 22.5 µM and 22.4 µM

O=c1[nH]c(=O)[nH]c(=O)[nH]1
63.2 µM (active) and inactive: [14]
inactive: [1] | [2] | [3] | [4] | [16] | [17] | [5] | [6] | [7] | [8] | [9] | [15] | [10] | [12] | [13]

Cc1cc(Cl)ccc1O
active: [14] 19.4 µM and 12.6 µM
inactive: [1] | [2] | [3] | [4] | [16] | [17] | [5] | [6] | [7] | [8] | [9] | [10] | [11] | [12] | [13]
